In this assay the target is Dickkopf-related protein 1 (Homo sapiens) (UniProt O94907). In words: small molecules binding DKK1 protein – biochemical, small-molecule microarray, 635 nm fluorescence scan, primary screen (AID 1106).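 Note: score merges emission near 667 nm with signal to noise over three replicate slides.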 Conditions: higher = more signal.
Chain of Dickkopf-related protein 1 (Homo sapiens) (O94907 whole entry, looked up): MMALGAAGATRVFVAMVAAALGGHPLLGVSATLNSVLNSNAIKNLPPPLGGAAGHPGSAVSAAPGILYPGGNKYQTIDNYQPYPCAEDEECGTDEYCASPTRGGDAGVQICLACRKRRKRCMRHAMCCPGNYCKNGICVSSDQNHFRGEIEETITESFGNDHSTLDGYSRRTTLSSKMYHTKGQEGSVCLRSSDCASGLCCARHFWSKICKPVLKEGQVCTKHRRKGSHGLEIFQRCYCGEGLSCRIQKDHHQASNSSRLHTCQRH
Molecule `COC(=O)[C@@]1(Cc2ccccc2)[C@H]2c3cc(C(=O)N4CCCC4)[nH]c3C[C@H]2CN1C(=O)c1ccccc1` came in with a composite z-score of -0.988.
Next, `O=C(O)[C@H](Cc1ccccc1)n1cc(-c2ccccn2)nn1`: 0.227; `O=C1O[C@@H](c2ccccc2)[C@@H](c2ccccc2)N2[C@@H](c3ccccc3OCCO)[C@]3(C(=O)Nc4ccc(C#CCCO)cc43)[C@@H](C(=O)N3CCN(c4ncccn4)CC3)[C@H]12`: 0.464; `COc1ccc([Si](C)(C)[C@@H]2[C@@H](CCO)O[C@]3(C(=O)N(Cc4cccc(N5C(=O)c6ccccc6Oc6ccccc65)c4)c4ccccc43)[C@H]2C)cc1`: -0.812.
The figure for `CN(C)CCCN1C(=O)[C@@]2(c3ccc([N+](=O)[O-])cc3)CC(=O)N(CC34CC5CC(CC(C5)C3)C4)[C@@H]2c2ccc(CO)cc21` is -0.482; for `C[C@]12C(=O)N(CCCCCCO)[C@@H]3C(=O)N(c4ccc(Cl)cc4)CC=CC31O[C@@H]1/C=C\CCCOC(=O)C12` (some centres undefined) it is -0.742; for `CC1CC/C=C\[C@H]2OC34C=CCN(c5ccc6ccccc6c5)C(=O)[C@H]3N(C(CO)C(C)C)C(=O)[C@@H]4C2C(=O)O1` (some centres undefined) it is -0.495.
Molecule `O=C1O[C@@H](c2ccccc2)[C@@H](c2ccccc2)N2[C@@H](c3ccc(O)cc3)[C@]3(C(=O)Nc4ccc(C#CC5=CCCCC5)cc43)[C@@H](C(=O)N3CCN(c4ncccn4)CC3)[C@H]12` yielded a composite z-score of 0.283.
Next, `C[C@H]1ON(c2ccc(C(=O)OC(C)(C)C)cc2)[C@@H](c2ccc(O)cc2)[C@@H]1C(=O)N1C(=O)OC[C@@H]1c1ccccc1`: 0.624.
